Source: the supplement of paper PMC6089552
The whole screen tested about 3,200 compounds, of which about 300 (9.4%) showed activity. The sample holds actives, similar compounds and a random draw of the others, so the mix is not that of the screen.

System: A673/TR/shEF
Assay: cell viability (LOESS-normalised, relative to median of negative controls) (log2 ratio); higher = more viable cells (less compound effect), active = hit call of the paper (over 3 MAD below the median)
Details: treatment time: 72 h
In short: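 Doxycycline, present or absent from 24 h before compounds, was used to induce EWS-FLI1 shRNA knockdown in A673/TR/shEF Ewing sarcoma cells at 1,500 per well in 384-well plates. Cells then received library compounds at two or more concentrations, or DMSO controls, for three days. Viability was measured by CellTiter-Glo luminescence on an Envision reader, and per-plate LOESS correction, division by the negative-control median and log2 transformation followed.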

[1] = 0.25 µM, library screen: screen1, EWS-FLI1 expression: high (no doxycycline)
[2] = 0.25 µM, library screen: screen1, EWS-FLI1 expression: low (doxycycline-induced shRNA knockdown)
[3] = 2.5 µM, library screen: screen1, EWS-FLI1 expression: high (no doxycycline)
[4] = 2.5 µM, library screen: screen1, EWS-FLI1 expression: low (doxycycline-induced shRNA knockdown)
[5] = 0.25 µM, library screen: screen2, EWS-FLI1 expression: high (no doxycycline)
[6] = 0.25 µM, library screen: screen2, EWS-FLI1 expression: low (doxycycline-induced shRNA knockdown)
[7] = 2.5 µM, library screen: screen2, EWS-FLI1 expression: high (no doxycycline)
[8] = 2.5 µM, library screen: screen2, EWS-FLI1 expression: low (doxycycline-induced shRNA knockdown)

Measured: cell viability (log2)

CN1Cc2c(ccc3c2OCO3)[C@@H]2[C@H]1c1cc3c(cc1C[C@@H]2O)OCO3
inactive: [1] 0.0821 | [2] 0.0876 | [3] -0.0483 | [4] 0.0764

Ic1ccccc1CN[C@H]1C2CCN(CC2)[C@H]1C(c1ccccc1)c1ccccc1
inactive: [5] 0.128 | [6] 0.206 | [7] 0.245 | [8] 0.191

CC1(C)C(=O)C=C[C@]2(C)C1=C(O)C(=O)[C@@]1(C)[C@H]2CC[C@]2(C)[C@@H](c3ccoc3)C[C@@H]3O[C@]312
inactive: [1] 0.0131 | [2] 0.0981 | [3] -0.0522 | [4] 0.0901

CCCC(C)C1(CC)C(=O)NC(=S)NC1=O (stereo not given)
inactive: [1] 0.047 | [2] -0.0503 | [3] 0.164 | [4] 0.136

CNC(=O)Oc1cccc2c1OC(C)(C)O2
inactive: [1] 0.147 | [2] 0.159 | [3] 0.155 | [4] 0.0893

CCCCCC[C@H]1C(=O)O[C@H](C)[C@H](NC(=O)c2cccc(NC=O)c2O)C(=O)O[C@@H](C)[C@@H]1OC(=O)CC(C)C
active: [1] -0.888 | [2] -0.636 | [3] -1.71 | [4] -0.774

Cc1ccc2cc3c(ccc4ccccc43)c3c2c1CC3
inactive: [1] 0.0577 | [2] -0.00243 | [3] 0.111 | [4] 0.12

CC(C)Oc1cccnc1N(C)C1CCN(Cc2ccc(I)cc2)CC1
inactive: [5] 0.0944 | [6] 0.0215 | [7] 0.21 | [8] 0.0697

CC(C)N(C(=O)CCl)c1ccccc1
inactive: [1] 0.0295 | [2] 0.0848 | [3] 0.154 | [4] 0.0575

O=C(O)CNCP(=O)(O)O
inactive: [1] 0.0875 | [2] 0.0822 | [3] 0.124 | [4] 0.106

NCC(O)c1cc(O)c(O)cc1F (stereo not given)
inactive: [5] 0.233 | [6] 0.183 | [7] 0.0966 | [8] 0.0732

CC(=O)Oc1ccc(Cl)c2cccnc12
inactive: [1] 0.106 | [2] 0.136 | [3] 0.0698 | [4] 0.0992

C[CH2][Hg][S]c1ccccc1C(=O)O
inactive: [2] -0.123
active: [1] -0.15 | [3] -3.6 | [4] -2.98

CCCCOC(=O)c1ccccc1C(=O)OCCCC
inactive: [1] 0.118 | [2] 0.0394 | [3] 0.0831 | [4] -0.283

CNc1ccccc1C(=O)O
inactive: [1] 0.0696 | [2] 0.0258 | [3] 0.131 | [4] 0.00755

CC(=O)C1=C(O)[C@@H]2[C@H]3c4c[nH]c5cccc(c45)C[C@H]3C(C)(C)N2C1=O
inactive: [1] 0.0498 | [2] 0.042 | [3] 0.0855 | [4] 0.00492

COc1cc2c(c(OC)c1OC)-c1ccc(O)c(=O)cc1C(NC(C)=O)CC2 (stereo not given)
inactive: [1] 0.0964 | [2] 0.0193
active: [3] -1.1 | [4] -0.493

COc1cc2c(c(OC)c1OC)-c1ccc(OC)c(=O)cc1[C@@H](NC(C)=O)CC2
active: [1] -4.23 | [2] -0.935 | [5] -3.33 | [6] -0.503 | [3] -4.18 | [4] -0.869 | [7] -3.21 | [8] -0.472 | 25 µM, library screen: screen2, EWS-FLI1 expression: high (no doxycycline) -3.45 | 25 µM, library screen: screen2, EWS-FLI1 expression: low (doxycycline-induced shRNA knockdown) -0.515
inactive: 0.025 µM, library screen: screen2, EWS-FLI1 expression: high (no doxycycline) 0.127 | 0.025 µM, library screen: screen2, EWS-FLI1 expression: low (doxycycline-induced shRNA knockdown) 0.0363

COc1ccc2c(c1O)-c1c(OC)c(OC)cc3c1[C@H](C2)N(C)CC3
inactive: [1] -0.01 | [2] -0.0109 | [3] 0.111 | [4] 0.131

COc1cc2c(cc1OC)C(=O)c1ccc(OC)c(OC)c1OCC(=O)C2
inactive: [1] 0.0297 | [2] 0.0329 | [3] 0.104 | [4] 0.0978

C=C(C)c1cc2cc(C(C)=O)c(O)cc2o1
inactive: [1] 0.113 | [2] 0.098 | [3] 0.0228 | [4] 0.00912

OCC(O)Cc1ccc2c(c1)OCO2 (stereo not given)
inactive: [1] 0.0615 | [2] 0.039 | [3] 0.0501 | [4] 0.111

CC1(C)C(=O)[C@@H]2O[C@@H]2[C@@]2(C)C1C[C@@H](O)[C@]1(C)C2CC[C@@]2(C)[C@H](c3ccoc3)OC(=O)C3OC321 (stereo not given in full)
inactive: [1] 0.0599 | [2] 0.093 | [3] 0.0793 | [4] 0.18

CC1(C)C(=O)C=C[C@]2(C)[C@H]3CC[C@@]4(C)[C@H](c5ccoc5)OC(=O)[C@H]5O[C@]54[C@]3(C)[C@H](O)C[C@@H]12
inactive: [1] -0.0265 | [2] 0.039 | [3] 0.0641 | [4] 0.0262

Cc1ccccc1CN1CCN(Cc2ccc(F)cc2)CC1
inactive: [1] 0.0915 | [2] 0.13 | [3] 0.113 | [4] 0.0962

C[C@@H]1CC[C@@]2(OC1)O[C@H]1[C@@H](O)[C@H]3[C@@H]4CC[C@H]5C[C@@H](O[C@@H]6O[C@H](CO)[C@H](O[C@@H]7O[C@H](CO)C(O)[C@H](O[C@@H]8OC[C@@H](O)[C@H](O)[C@H]8O)[C@H]7O[C@@H]7O[C@H](CO)[C@H](O)[C@H](O[C@@H]8O[C@H](CO)[C@@H](O)[C@H](O)[C@H]8O)[C@H]7O)[C@H](O)[C@H]6O)[C@H](O)C[C@]5(C)[C@H]4CC[C@]3(C)[C@H]1[C@@H]2C (stereo not given in full)
inactive: [1] 0.0473 | [2] 0.00355 | [3] 0.099 | [4] 0.184

C[C@H]1CC[C@]2(NC1)O[C@H]1C[C@H]3[C@@H]4CC[C@H]5C[C@@H](O)CC[C@]5(C)[C@H]4CC[C@]3(C)[C@H]1[C@@H]2C
inactive: [1] 0.0391 | [2] 1.7e-05 | [3] 0.161 | [4] 0.0669

C[C@H]1CC[C@]2(NC1)O[C@H]1C[C@H]3[C@@H]4CC[C@H]5C[C@@H](O[C@@H]6O[C@H](CO)[C@H](O[C@@H]7O[C@H](CO)[C@@H](O)[C@H](O[C@@H]8OC[C@@H](O)[C@H](O)[C@H]8O)[C@H]7O[C@@H]7O[C@H](CO)[C@@H](O)[C@H](O)[C@H]7O)[C@H](O)[C@H]6O)CC[C@]5(C)[C@H]4CC[C@]3(C)[C@H]1[C@@H]2C
inactive: [1] 0.0131 | [2] -0.12
active: [3] -1.17 | [4] -1.98
